Data taken from the supplement of paper PMC3334620.
In all, about 33,000 sequences were measured (“E-score (-0.5 to 0.5)”: median about -8e-05, highest 2% from about 0.23 on). Shown is part of a subset that was picked to be rich in the highest values.

Target: T1, Nrg2 (UniProt P38082)
T1 sequence: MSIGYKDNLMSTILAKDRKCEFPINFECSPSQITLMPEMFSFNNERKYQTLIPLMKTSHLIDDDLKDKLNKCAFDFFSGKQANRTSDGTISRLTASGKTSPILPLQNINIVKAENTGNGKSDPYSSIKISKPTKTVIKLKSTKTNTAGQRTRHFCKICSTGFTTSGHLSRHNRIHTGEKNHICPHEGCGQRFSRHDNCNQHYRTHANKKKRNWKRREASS
Test: PBM E-score (8-mer binding enrichment) (E-score (-0.5 to 0.5)); higher = stronger / more preferred TF binding
Conditions: protein concentration: 100 nM; construct: GST-full length
Procedure: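 Universal 'all 10-mer' protein binding microarrays (Agilent AMADID 015681) probed with GST-tagged S. cerevisiae TFs (full-length or DBD) made by in vitro transcription/translation (PURExpress), about 100-200 nM. Bound TF was detected with fluorescent anti-GST. Each ungapped 8-mer (which stands for itself and its reverse complement) is scored by the PBM enrichment score (E-score), a modified Wilcoxon-Mann-Whitney statistic from -0.5 to +0.5, computed with the Universal PBM Analysis Suite. Scale: above 0.35 generally sequence-specific binding.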

Sequence	PBM E-score
AGCCTGTG	-0.118
ACGGTTAG	-0.312
TGACCCCA	0.0468
CACTTCGA	0.0548
GGGCCCAC	0.203
CAATTTAC	0.12
GTATGACA	-0.0684
ACGACGTA	-0.166
AATATATT	0.341
ATTGCGTA	0.145
ATTAATCA	0.171
AGAATGCT	0.108
CTTATTAA	0.196
CTATACAA	-0.0419
CGGCTATA	-0.0676
ATAATATG	0.198
AGCGTTAC	-0.146
CGTCACAG	0.282
GCTATCTA	-0.0754
CCGCCAAC	-0.126
TCAGACGA	0.119
CAATTATA	0.0143
GCGCAGAA	0.248
CAATCCAC	-0.0677
TCTGACCA	0.216

Sequence	PBM E-score
AGCGACCA	-0.0183
CGTAGATA	-0.0208
ATCGCGAG	0.175
TCCAATAA	0.0718
AAAACCTA	0.0556
AAGAGAAA	0.0319
AAAGCAGT	0.201
ACAGGGTA	0.349
CTGTGCTC	0.0672
CCGCCCTC	-0.112
CATCGAGG	0.0813
ATCTCGCC	0.0341
TAGACCAA	0.121
TCTCTCAA	0.14
GTATAGCA	0.078
CGCATATA	0.0344
CGAAATCC	0.199
CACAGGGA	0.139
GGTCTCGA	0.0782
ATTAAAAG	0.103
AGCCTCCC	-0.381
ATTAACAA	0.179
CACCTGTC	0.0208
CCCACCCC	0.177
CAGCGTTC	0.0488

Sequence	PBM E-score
AAGCGCTA	0.0465
ACAGCGGG	-0.0296
CCCGCGGG	0.278
CATCAGGG	0.229
AAGGAAAC	-0.128
AACGCGGA	0.0806
TCAACACA	0.235
TCGATACA	0.243
AACATAAC	0.134
AGAGTTGA	-0.073
AATCGAGG	0.248
CAGTATGG	0.0291
ATATATAT	0.107
AAGGGCCA	-0.0108
GCAACAGA	0.0125
ACTAGTAA	0.036
CGTTGACA	0.00462
AGTCGACA	0.194
ATTAGTGC	0.23
GCCCTGGA	0.247
ATATCTCA	0.238
AATACAAG	0.296
CTATCTCC	0.0511
AACAGGGC	0.283
ATCAACCG	0.0105

Sequence	PBM E-score
CCGGGCGA	-0.0266
AGCCTCGA	-0.0885
AATACTAT	0.0268
ACTTAGCT	-0.202
CCGAACAA	0.0547
AAGATACA	0.171
ATTAACCG	0.107
CATGGTCG	-0.0584
AAACCTCC	-0.115
CTACTGAA	0.029
TACACCTA	0.0327
GCCGGAAA	0.104
ATGGTGTA	-0.0203
GGGTCTCA	0.0513
CTCATAGA	-0.061
AATTTCAA	-0.0693
TAAGAACA	0.26
ATTAATTA	0.117
AGGCAAGA	-0.0756
CACCCTGG	0.0652
CCTCGAAG	0.0341
ACAACGGG	0.243
GACAGTGC	0.0298
GAATCAGA	0.23
TCACTAAA	0.099

Sequence	PBM E-score
AATATCGA	0.244
AATGCAAA	0.244
AATATTAG	0.256
AGTTTCGA	0.0135
CGGACACG	-0.0788
CAAATGGA	-0.0362
CCCTGACG	0.138
CCCGAGGC	-0.176
AATGCTGC	0.0363
CACGCAGG	0.0602
ATTTATTA	0.273
AAAGCTTG	0.00751
AATAGTTG	0.248
TATTAAAA	0.262
AGGACCCT	0.369
GAAGGCAC	0.0779
ACCCTGAC	0.334
ATGAGCAA	0.121
GCCGTACC	-0.0541
CCTCGAGC	0.267
GGCAGAAC	0.088
ATACAGGC	-0.0144
CACGTAGG	-0.156
CAACCGCG	0.271
AATCCTGC	-0.00651

Sequence	PBM E-score
AAATTCGA	-0.0488
GAAATGAC	0.249
GATTAATA	0.29
ATCTTGCG	-0.0421
CGAGCTCA	0.108
AAATCGAA	0.111
AATATTAT	0.219
TAGAACAA	-0.00331
ACTTGTCA	0.0495
CTTAATGA	0.0652
ATGGGTGC	-0.0107
CACCTGAA	0.0424
TACACGAA	0.18
CAATTCCA	-0.0703
ATACAACC	-0.00323
ACCCTTGG	0.198
TGACGTAA	-0.175
AACCGCGA	0.256
CCAGGGTA	0.304
AATCGCGG	0.162
CGTTCACC	-0.11
ACCAGAAG	-0.134
AACTAATA	0.354
ATGTTCTC	-0.0462
GTGAGCAA	-0.0485

Sequence	PBM E-score
GAGCGACC	-0.168
CACGGGCA	-0.102
CTTGATGC	-0.0811
TTAATAAA	0.201
AGCCGCGA	-0.0535
ATATCGCA	-0.0927
AGCCTGGA	-0.0491
ATACATAA	0.0727
GGACGTCA	0.00109
ATCCAGGC	0.0212
TCCAGAGA	-0.144
CATCGCGA	0.127
AAATACAA	0.0802
CCTTATCC	-0.23
ATTTTCCC	0.124
GCGGCCAA	-0.133
AATCGAAA	0.0902
CCTCTAGC	-0.0815
CTTTGGGA	-0.076
CTTAACAA	0.107
AATGGCCG	-0.134
AGCGCGTC	-0.0322
GACCCTTA	0.321
CACAGCGC	0.156
ACATATAA	0.211

Sequence	PBM E-score
ATAACATA	0.123
GATACCTA	0.256
ATCCAAAT	0.0165
AATGAAGT	0.23
CGGAACCA	0.294
GGCAATTA	0.103
AAGAATGG	0.0626
ACCCTGAG	0.368
ACCCTTAG	0.123
GTCCCAGA	-0.19
TATTACCA	0.0363
GTTAACAA	0.254
TATATTAA	0.234
CACCATGA	-0.00138
AAACTCTG	0.102
GGCCCTTA	0.185
TGACGGAA	-0.00402
AAGGTGCG	-0.0555
GAGGGACC	0.0355
ATTATGCG	0.266
AACGCAGA	-0.0108
TAACTGCA	0.157
ATTGTCGC	0.136
ATTGTTAA	0.0152
AAGGGACC	0.424

Sequence	PBM E-score
ACAAGAGA	0.24
AACGGCAT	0.23
AGGGGTAC	0.142
ATCGGCTC	-0.0282
CTTGCGAC	-0.142
AGATGGTA	0.0502
CGGGACCC	-0.0126
AAGGGACG	0.207
GGGTAGGA	-0.0916
CACATACA	-0.0126
CCATCCTC	-0.111
AAAGCGCA	0.012
AACGATGA	0.0545
GAAGGACA	-0.00553
CGCTTGAG	-0.0135
CTCTCTCA	-0.0307
ATTGCGAG	0.0375
ATAATAAA	0.224
TATCAACA	0.0479
AGCTACTA	0.0519
ATTGTTTG	0.18
AACCTGAA	-0.178
GAAAAATC	0.099
AGGTGTAC	-0.145
CATGAACC	0.233

Sequence	PBM E-score
ATAGTGAC	-0.0527
ACTCGAGC	0.073
CATCATTC	0.0606
AGCAAGAA	0.0497
AGTACTAC	0.118
CCGGGTCC	-0.171
AACGCGAG	0.092
GGGACAAA	0.11
ATTATTAA	0.238
GCGAACAA	0.322
ATCCCCAT	0.124
CAATATTA	0.154
AGAGATTC	0.0502
AGTAAGGG	0.233
ACGACTAT	0.0778
TAGCAACA	0.135
ACCCTTGA	0.242
CGGGGCCC	0.221
CTCGCGAG	0.257
CAGAGGGG	-0.314
CGTATTAG	0.0345
CTTAGTAA	0.0233
AATTCTAC	0.231
AAAGTAGT	0.0374
GCCCTTGA	-0.00607

Sequence	PBM E-score
AGACGTCA	-0.0442
GCTAACCA	-0.172
CAGTCACA	-0.0678
CTCGGCCA	0.104
CTAAATCA	0.0351
CGGGTCGA	-0.181
AGGACCTA	0.114
AAAGGGTT	0.0608
CAAATAGA	0.296
AATTGCTC	-0.145
ACACAGGA	-0.0296
ACTATGAG	-0.0885
CAGGTGGG	-0.0155
CGAACAAC	0.152
CTGCACCA	-0.0673
ACGAACGA	0.0396
CTATATTC	0.0669
AATAGTTA	0.0707
AGCCGACT	-0.111
CGAAAACA	0.0723
GGGACCTA	0.245
TATCTCAA	0.267
ACGACCCG	0.168
ACAACGCG	0.12
AATATAGC	0.0275

Sequence	PBM E-score
GTATGATA	0.281
GGCGAGAA	0.16
AGGGTCTG	0.216
AGCTTTCG	-0.106
ACGCCTGG	-0.123
GCGGACAA	0.15
CTTATGGC	-0.0261
CCTTGCTC	0.0643
AATCGCGC	0.23
ATATCAAT	0.212
CGAAGTTC	0.0952
ATCAACCC	0.297
CGGCGCGA	0.121
CGTCCTTA	-0.0686
AGGCGCGC	0.0865
AGACAGCT	0.12
TCTGCAAA	-0.0511
AAGGAAAA	0.0535
AAAGATAA	0.112
CGCGACAA	0.308
CTAACCCA	-0.00624
CTAAATTA	0.127
CGGAACAA	0.122
TTACTAAA	0.123
ATAACCCA	-0.0462

Sequence	PBM E-score
GATTATAC	0.235
ATTTCGGG	0.037
GAAGGGTC	0.0665
TCATAAAA	-0.032
ATTCGGGC	-0.044
ATTGATAA	0.0942
ATATTGCA	0.113
ACAGGGCA	0.195
TATTAGAA	0.249
AGGGTCGC	0.243
ATATAAAA	0.0793
CAGGTTAA	-0.0788
ACCCTGGA	0.279
GACATTGC	-0.0455
CAGACGAA	0.252
AAAGTTCG	0.127
GCCGCATA	0.231
AGTTTCAT	0.274
TAATCGAA	0.176
ATGGCGCC	0.0356
TAATATGA	0.0376
AATTCTAG	-0.027
AAGGCGGG	-0.208
GTTTACTA	0.155
CTGAGACA	0.0347

Sequence	PBM E-score
AAATCGCC	0.00869
ATAATTAC	0.176
GATCTCAA	0.115
CTAGTCGA	-0.0659
ACGGTCCC	-0.00846
GCAATAAA	0.269
ACATCAAT	0.079
GCCACAAA	0.0838
GAAATATA	0.256
AGTTAGGG	0.0307
AGTGGCTG	0.126
TCAATACA	0.0827
CATTTCCC	0.201
AGTGCTGA	-0.0594
CGAGATAG	0.0116
ACCCGTGG	-0.111
TACTTCGA	0.23
AGACAGTA	0.0173
ACTCGCGC	0.0455
TTAACTAA	0.249
AATACCTA	0.144
CCCATGGA	-0.00741
CCCCACCC	0.162
AGCGGCCT	-0.275
AGGGGACC	0.225
